Source: the OligoGym collection

Biological target: INPP5F
Experiment: pooled miR-30 sensor sort-seq; sequence = guide strand
Settings: shRNA
Also: reference of the scale not given here.

Sequence	sensor-assay potency score (higher = more potent)
TAATCTTCTCTCTTCCTGCCTG	0.168
TTCATTTGAAACTTGATTGGTC	0.857
TTGGGTAATACTAGCAACCTGG	-0.472

Biological target: INVS
Experiment: as above
Settings: shRNA

Sequence	sensor-assay potency score (higher = more potent)
TTTTAAAAACACTTTAACCGTT	-0.842
TTCGTGAGAACAACCATAGATT	-0.97
TACTTGAGCATTATTTTCCAGT	-0.382
AACATCAGTAGCATCTACTTGA	0.641
TTTAAAAACACTTTAACCGTTT	-0.562
TTAATATCTGGCAAACATCAGC	-0.861
TTATTTTCTATTAATATCTGGC	0.295
TAAGACGTTATATTGCAGCTTT	0.127
TAGAAGAGAATGTCCATCTTGG	0.67
TTGGTCAACTAGATCTACCCTT	0.547
TTTGTTTTCTTCCTCTCGCTTT	0.0611
TTTTATTCACATCTGCTCCTGC	0.562

Biological target: IP6K3
Experiment: as above
Settings: shRNA

Sequence	sensor-assay potency score (higher = more potent)
TATTTGAGATCTATAGCCCAGA	-0.584
TTGTTCTCTGGGTACTCGGAGC	-1.42
TTTTCCAGCAACAAGAACCGAT	-0.15
ATATTTACACTTGTCCACCAGT	-0.684
TTGCAGAGAAAGTACTTCTTAT	-0.832
TAGATGACAAGGAGAGAGCTGG	-0.213
TTACACTTGTCCACCAGTCTTG	-0.0833
TACACTTGTCCACCAGTCTTGT	-0.242
TTCTTCCATAGTACTTGTCTTT	-1.16
TTCATAGAACCTCTGCTCCCGG	-0.506
TGACACTACATTTTCCAGCAAC	-1.2
TTTTCTTCCATAGTACTTGTCT	0.567

Biological target: IPO11
Experiment: as above
Settings: shRNA

Sequence	sensor-assay potency score (higher = more potent)
TTAACTTCAAAGTTGTAGCTGT	0.668
TAAATCTTGATCTTGAAGCAAG	-0.725
TTGTTCTCCTAGCATCTCCTGC	-0.927
TATCTCTACACACATTATCTGT	-0.812
TTCTTTAATAGCATCATCTGAA	-0.198
TTGTAGTAGAACTCGACCCATA	-0.751
TAACAGGAAACTAAGCAGCTAT	-0.294
TTCCACAACCTTGAGCACCTGA	0.832
TTTGTAGTAGAACTCGACCCAT	-0.362
TATACTTCTACTGCATTCCAGA	-0.431
TAGCTGGGTGACAATCTCCGTA	-0.584
TAATTCTAAACCATCTTCCAGA	-0.364
